Rows were chosen to be rich in hits. Some 0.85% of all compounds tested hit in one or more screens of this group.
RECQ1 helicase – blocks DNA unwinding by human RECQ1; P46063; RECQ1 DNA unwinding, red fluorescence kinetic read; Potency, µM (titrated, usually from 57.3 µM), most hits filed as inhibitors; 0.54% of 240,000 active; AID 2549; note: nearly all actives have a fitted effect of over 30% in size
Target sequence (P46063 whole entry, looked up): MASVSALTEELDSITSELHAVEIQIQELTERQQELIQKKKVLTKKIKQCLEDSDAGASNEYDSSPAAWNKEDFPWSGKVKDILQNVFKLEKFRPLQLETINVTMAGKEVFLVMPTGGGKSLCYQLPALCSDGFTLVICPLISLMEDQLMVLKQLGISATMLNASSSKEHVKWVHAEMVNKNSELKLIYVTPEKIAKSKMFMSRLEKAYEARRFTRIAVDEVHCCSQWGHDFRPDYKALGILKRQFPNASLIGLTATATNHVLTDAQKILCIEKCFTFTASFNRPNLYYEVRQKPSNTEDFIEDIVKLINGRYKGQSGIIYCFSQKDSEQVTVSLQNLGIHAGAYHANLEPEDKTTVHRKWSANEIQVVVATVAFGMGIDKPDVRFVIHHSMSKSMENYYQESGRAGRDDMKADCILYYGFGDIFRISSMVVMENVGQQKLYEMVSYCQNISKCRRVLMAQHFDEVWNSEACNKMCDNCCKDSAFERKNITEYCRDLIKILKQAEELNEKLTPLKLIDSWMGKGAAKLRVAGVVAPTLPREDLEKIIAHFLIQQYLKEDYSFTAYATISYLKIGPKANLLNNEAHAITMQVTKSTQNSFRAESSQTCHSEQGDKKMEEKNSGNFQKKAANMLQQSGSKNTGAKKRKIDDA
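RECQ1T1 50 nM; forked duplex (20 bp + 30-nt ss tails) 200 nM, ATP 2 mM final; pH 8.0, 2 mM MgCl2, 2.5 ug/ml poly(dI-dC); 15 min compound preincubation; discontinuous kinetic read over 2 h at RT.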
GLS inhibitor – blocks human kidney-isoform glutaminase activity | O94925 | GLS enzymatic activity, qHTS titration | Potency, µM (series often up to 45.5 µM), hits mostly inhibitors | 0.21% of 410,000 active | AID 624170
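Two-point fluorescence kinetic (t0, 30 min RT) for hKGA; glutamate detected via glutamate oxidase–HRP–Amplex Red. Substrate: 1 mM L-glutamine solution; buffer 45 mM KH2PO4, pH 8.2.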
PGK inhibitor – blocks T. brucei phosphoglycerate kinase; PGK/GAPDH coupled, Kinase-Glo luminescence, 60 min; Potency, µM (highest dose often 57.5 µM), most hits filed as inhibitors; AID 602233; 0.043% of 380,000 active; note: nearly all actives have a fitted effect of over 60% in size
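Recombinant glycosomal PGK reaction used 1,3-bisphosphoglycerate generated in-well by GAPDH (100nM final) in 100mM TEA pH 7.6, 5mM MgCl2, 0.01% Tween-20. After 60 minutes at room temperature, ATP was read by Kinase-Glo Plus luminescence end-point.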
APE1 inh – APE1 (human) endonuclease inhibition; P27695; recombinant APE1, TAMRA/BHQ-2 abasic DNA cleavage fluorescence; Potency, µM (doses to about 65.8 µM), actives largely listed as inhibitors; 0.35% of 350,000 active; note: nearly all actives have a fitted effect of over 55% in size
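Quantitative HTS: incision of a TAMRA/BHQ-2 double-stranded substrate bearing a tetrahydrofuran abasic site by 0.75 nM APE1 raises fluorescence. Substrate 50 nM final, added after 15 min compound preincubation at room temperature; progress as third-minus-first kinetic read difference.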
TDP1 inh – blocks human tyrosyl-DNA phosphodiesterase 1; Q9NUW8; recombinant TDP1, AlphaScreen DNA substrate cleavage; 0.28% of 350,000 active; AID 485290; Potency, µM (top dose mostly 130 µM), usual class: inhibitors; note: nearly all actives have a fitted effect of over 40% in size
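Here, a 5' biotin and 3' phosphotyrosine-FITC DNA oligonucleotide reports Tdp1 activity: intact substrate bridges AlphaScreen beads, while cleavage leaves a 3' phosphate and drops signal. All incubations at room temperature.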
BLM inh – blocks DNA unwinding by human BLM helicase; Potency, µM (highest dose often 56.1 µM), usual class: inhibitors; recombinant BLM DNA unwinding, fluorescence dequenching; 0.2% of 350,000 active; note: nearly all actives have a fitted effect of over 35% in size
A number is an active result; . = inactive; ? = inconclusive; / = not tested or not shown; ! = a repeat was not active; [ ] = dose if it differs, or a comment. Calls come from the whole dose curve; as a rule, active = well fitted curve in the direction sought with a large enough effect; inconclusive = small, poorly fitted or top-dose-only effect, or another doubt; inactive = no such curve, though single readings can be large; an effect the other way counts as inactive or inconclusive.

SMILES	RECQ1 helicase	GLS inhibitor	PGK inhibitor	APE1 inh	TDP1 inh	BLM inh
CCCN1CNc2c(c(=O)[nH]c(=S)n2Cc2ccc(OC)c(OC)c2)C1	/	/	/	/	.	/
O=C(O)c1ccc(N2CCCCC2)cc1O	.	.	.	.	.	.
c1ccc(C2CC(c3cccs3)=NN2c2ccccc2)cc1 (configuration not stated)	.	.	.	.	/	.
C/C(=N\Nc1nc2ccccc2[nH]1)c1ccc(Cl)s1	31.6µM	?	.	.	.	.
O=C(COc1ccc([N+](=O)[O-])cc1)NCc1cccnc1	.	.	.	.	.	.
CC(C)c1cc(C(C)C)c(S(=O)(=O)Nc2cccc3cccnc23)c(C(C)C)c1	.	/	/	.	.	.
COc1ccc(/C=C/C(=O)C2C(=O)C=C(C)OC2=O)cc1O (configuration not stated)	.	7.08µM	.	.	.	.
CC(Cc1c[nH]c2ccccc12)C(=O)O (configuration not stated)	35µM	.	?	?	.	.
CCOC(=O)CSc1nnc(-c2cc(OC)c(OC)c(OC)c2)o1	.	.	.	.	.	.
C/C(=N\Nc1nc2ccccc2[nH]1)c1ccc(N2CCOCC2)cc1	.	.	.	.	.	.
NCCCC[C@H](NC(=O)CNC(=O)[C@@H]1CCCN1C(=O)[C@H](Cc1ccc(O)cc1)NC(=O)CN)C(=O)N[C@@H](Cc1ccccc1)C(=O)O	.	/	/	.	.	.
O=C(NCc1ccc(F)cc1)n1cc(P(=S)(c2ccccc2)c2ccccc2)c2ccccc21	/	/	/	/	.	/
O=C(O)c1ccc(Cn2nnc3sc4c(c3c2=O)CCCC4)cc1	.	.	.	.	50.1µM	.
O=C(OC[C@H]1O[C@@H](OC(=O)c2cc(O)c(O)c(OC(=O)c3cc(O)c(O)c(O)c3)c2)[C@H](OC(=O)c2cc(O)c(O)c(OC(=O)c3cc(O)c(O)c(O)c3)c2)[C@@H](OC(=O)c2cc(O)c(O)c(OC(=O)c3cc(O)c(O)c(O)c3)c2)[C@@H]1OC(=O)c1cc(O)c(O)c(OC(=O)c2cc(O)c(O)c(O)c2)c1)c1cc(O)c(O)c(OC(=O)c2cc(O)c(O)c(O)c2)c1	/	/	/	0.0053µM	/	/
COc1ccc(CNc2nc(Cl)nc3nc[nH]c23)cc1	/	/	/	/	.	/
C=CCN1c2ccccc2[C@]23C[C@@H](C(=O)OC)N(S(=O)(=O)CCCC)C2=NC(C(=O)OC)=C(C(=O)OC)[C@H]13	.[11.5 µM]	/	/	.[12.4 µM]	.[12.3 µM]	.[12.4 µM]
COc1cc(C(C#N)N2CCC(c3ccccc3)=N2)ccc1O (configuration not stated)	.	10µM	.	.	/	.
C=C(C)C(=O)Nc1cccc(C2=NOC3(C2)C[C@@H](C(N)=O)N(C(=O)CC(c2ccccc2)c2ccccc2)C3)c1 (some centres not stated)	?	11.2µM	8.91µM	?	17.8µM	.
O=C1N/C(=C/c2cccn2-c2ccc(F)cc2)C(=O)N1Cc1ccccc1	.	.	.	.	.	.
COCCn1c(SCc2nc3sc(C(=O)OC)c(C)c3c(=O)[nH]2)nc2ccccc21	.	.	.	.	.	.
CC[n+]1ccc(/C=C/c2ccc(N(C)C)cc2)c2ccccc21	35µM	.	?	.	.	.
CC(OC(=O)/C(C#N)=C/c1ccc(N(C)C)cc1)C(=O)N(C)c1ccccc1 (configuration not stated)	/	.	.	24µM	.	/
COc1ccc(NC(=O)CSc2nc(NS(=O)(=O)c3ccccc3)cc(=O)[nH]2)cc1	14.1µM	.	?	?	/	?
COc1ccc2cc(CNc3ccc(C)cc3)c(=O)n(CC(=O)Nc3ccc(C)cc3Cl)c2c1	/	13µM	.	/	.	.
C/C=C\C1=CCCC1Nc1ncnc2ccc(-c3c(C)noc3C)cc12 (configuration not stated)	.	/	/	.	.	.
SMILES	RECQ1 helicase	GLS inhibitor	PGK inhibitor	APE1 inh	TDP1 inh	BLM inh
Nc1nc2c(ncn2[C@H]2C[C@H](O)[C@@H](CO)O2)c(=O)[nH]1	/	.	.	.	.	/
CC(=O)N[C@@H](CC(=O)O)C(=O)N[C@@H](CCC(=O)O)C(=O)O	?	.	/	3.55µM!	15.8µM!	.
CC1(C)CC(=O)C2=C(C1)OC(N)=C(C#N)[C@@H]2c1ccccc1[N+](=O)[O-]	.	.	.	.	70.8µM	.
CC[C@@H](C)[C@H](NS(=O)(=O)c1cccc2ccccc12)C(=O)N[C@H](C=O)Cc1c[nH]c2ccccc12	.	/	/	.	.	/
CCN(CC)C(=O)COc1ccc2c(-c3ccc(OC)cc3)cc(=O)oc2c1	/	.	.	.	79µM	.
Cc1ccc(-c2nc3ccccc3nc2-c2ccccc2)cc1	/	.	.	.	79µM	.
CC(=O)c1ccc(NC(=O)c2noc3c2CCC3)cc1	?	.	.	?	25µM	.
CCC(C)CC(C)CC(C)C(=O)/C=C(/O)C(C)CC(C)C/C=C/C(C)C(O)C(C)C(O)CC1CCC(C)(C)O1 (configuration not stated)	.	/	/	.	.	.
COc1cc(F)c(S(=O)(=O)N2CCCN(S(=O)(=O)c3ccc(NC(C)=O)cc3)CC2)c(F)c1	/	/	/	/	.	/
Cc1ccc(S(=O)(=O)/N=C2/NC(=O)/C(=C/c3ccccc3)S2)cc1	.	.	.	.	.	.
O=C(CN1c2ccccc2Sc2ccccc21)NNC(=S)Nc1ccc(Cl)cc1	.	16µM	.	?	/	.
CN1/C(=C/C(=O)COC(=O)CN2C(=O)C3CC=CCC3C2=O)C(C)(C)c2ccccc21 (configuration not stated)	/	.	.	/	/	/
CCN(CC)c1ccc(N=C2C=CC(=O)C=C2NC(C)=O)cc1	/	11.2µM	.	/	/	/
O=C(CCCN1C(=O)S/C(=C\C=C\c2ccccc2)C1=O)Nc1ccc(C(=O)O)cc1	/	.	.	.	35µM	.
O=C(O)C1OC(Oc2c(-c3ccc(O)c(O)c3)oc3cc(O)cc(O)c3c2=O)C(O)C(O)C1O (configuration not stated)	.	.	25µM	7.1µM	.	.
O=C(c1coc(=O)c(Br)c1)N1CCOCC1	.	?	?	13µM	22µM	.
CCc1ccc(NC(=O)CS(=O)CC(=O)Nc2ccc(-n3cnnn3)c(C)c2)cc1 (configuration not stated)	/	.	.	.	56µM	.
NC(=O)C1CCN(c2nc(-c3ccc(N4CCCCC4)nc3)cs2)CC1	/	/	/	.	/	/
COc1ccc(Cl)cc1NC(=O)CSc1nc(NS(=O)(=O)c2ccccc2)cc(=O)[nH]1	/	.	.	.	.[0.0935 µM]	.
CC(=O)Nc1ccc(/C=N/NC(=O)c2cc(-c3ccco3)nc3ccccc23)cc1	.	.	.	.	.	.
O=S(c1cc(Cl)cc(Cl)c1O)c1cc(Cl)cc(Cl)c1O	/	.	/	/	.	.
O=c1cc2oc3cc(O)c(O)cc3c(-c3ccccc3[N+](=O)[O-])c-2cc1O	/	.	?	0.134µM	/	0.708µM
Cc1ccc(Nc2nc(NCc3ccco3)nc3nccnc23)cc1C	/	/	/	/	.	/
CC[C@H](C)[C@H](NC(=O)CNC(=O)[C@H](C)NC(=O)[C@H](C)N)C(=O)NCC(=O)N[C@H](C(=O)N[C@@H](CC(C)C)C(=O)N[C@H](C(=O)N[C@H](C(=O)O)C(C)C)[C@@H](C)O)[C@@H](C)CC	.	/	/	.	.	.
Cc1ccccc1-c1cc(-n2ccnc2)ncn1	.	/	/	.	25µM	.
O=C(CCCCCCCC(=O)NNC(=O)Nc1ccccc1)NNC(=O)Nc1ccccc1	.	.	.	.	.	28.2µM
